From PubChem BioAssay
MazF activator: activators of E. coli MazEF toxin-antitoxin RNase | FAM/BHQ RNA-DNA oligo cleavage fluorescence, 5 h | activation, % at 20 µM | actives 0.32% (n = 350,000) | AID 504720; in the data active = activation above about 50%
Target sequence (P0AE70 whole entry, looked up): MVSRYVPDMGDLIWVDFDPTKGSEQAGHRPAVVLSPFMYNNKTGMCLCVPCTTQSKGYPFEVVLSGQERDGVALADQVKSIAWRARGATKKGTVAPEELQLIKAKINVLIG
PfHsp40 rescue: restores yeast growth despite PfHsp40 toxicity; S. cerevisiae expressing PfHsp40, growth rescue, ATP luminescence; growth rescue, % at 12.5 µM; actives 0.68% (n = 340,000); AID 504582; in the data active = growth rescue above about 28%, passing the limit was not always enough;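 note: yeast W303a lacking pdr1 and pdr3 grown in galactose medium; growth measured after three days at 30 °C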
Vc quorum ag-1: quorum light induction in luxS cqsA deficient V. cholerae | V. cholerae BH1578 lux reporter, luminescence, 6 h | activation, % at 18.7 µM | actives 0.16% (n = 350,000) | AID 588436; in the data active = activation mostly above about 9.7%, no sharp cut-off
SARS 3CLpro inh: SARS-CoV 3CLpro protease inhibition; P0C6X7; recombinant SARS-CoV 3CLpro, quenched FRET peptide cleavage; inhibition, % at 6 µM; actives 0.14% (n = 290,000); in the data active = inhibition above about 12%
BJeLR viability: kills HRASV12-expressing BJeLR cells; BJeLR (HRASV12) viability, CellTiter-Glo ATP luminescence, 48 h; inhibition, % (no concentration beside the values); actives 0.17% (n = 300,000); AID 1554; in the data active = inhibition above about 50%
DUSP3 inh: inhibitors of human VHR1 phosphatase (DUSP3). actives 0.52% (n = 290,000). AID 1654. inhibition, % at 13.3 µM. recombinant VHR phosphatase, pNPP absorbance; in the data active = inhibition above about 50%
Target sequence (P51452 whole entry, looked up): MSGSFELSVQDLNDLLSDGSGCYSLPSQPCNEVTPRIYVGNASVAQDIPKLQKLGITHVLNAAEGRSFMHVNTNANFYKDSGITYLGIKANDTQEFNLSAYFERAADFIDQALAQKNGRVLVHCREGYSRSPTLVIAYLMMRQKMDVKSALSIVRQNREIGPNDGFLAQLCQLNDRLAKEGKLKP
Vc quorum ag-2: induces V. cholerae light production without autoinducers; shares compounds with Vc quorum ag-1; V. cholerae BH1578 lux reporter, luminescence, 6 h; activation, % at 50 µM; 620 tested, under 10 active; call rule not given here
A number is an active result; – = inactive; · = no result given. Most compounds without a hit are left out; they make up all but 1.7% or so of the library.

SMILES	MazF activator	PfHsp40 rescue	Vc quorum ag-1	SARS 3CLpro inh	BJeLR viability	DUSP3 inh	Vc quorum ag-2
Cc1cc(C)c(C#N)c(SCC(=O)c2ccccc2)n1	–	–	–	–	–	–	·
O=C1C=CC(=O)c2c(O)c(CO)c(CO)c(O)c21	–	–	–	·	·	·	·
COc1ccc(N2CCN(C(=O)c3cc4c(s3)CCCCC4)CC2)cc1	–	–	–	·	·	·	·
CC(Sc1nnc(N)s1)C(=O)Nc1ccc2c(c1)OCO2 (configuration not stated)	–	–	–	·	·	·	·
COc1ccc(OCC(=O)Nc2ccccc2OC(F)F)cc1	–	–	–	–	–	–	·
CCOc1cc(-c2noc(N)c2C(=O)OC)cc(OCC)c1OCC	–	–	–	–	–	–	·
COC(=O)c1cc(C(=O)OCC(=O)c2ccc3c(c2)NC(=O)CO3)cc([N+](=O)[O-])c1	–	–	–	·	·	·	–
COC(=O)C1CCCN1S(=O)(=O)c1ccccc1NC(=O)c1cc(OC)c(OC)c(OC)c1 (configuration not stated)	–	–	–	–	–	·	·
CC(OC(=O)Cn1cnc2c1c(=O)n(C)c(=O)n2C)C(=O)c1ccccc1 (configuration not stated)	–	–	–	·	–	·	–
COCCN(C(=O)C1CCC1)c1nnc(-c2cccnc2)s1	–	–	–	–	–	–	–
CCCc1ccc2oc(C(=O)N(Cc3ccncc3)CC3CCCO3)c(C)c2c1 (configuration not stated)	–	–	–	–	–	–	–
O=C1c2ccccc2NC(c2ccc(Cl)cc2Cl)N1Cc1ccccc1 (configuration not stated)	–	–	–	–	–	–	·
Cc1nc2ccc(Cl)cc2c(=O)n1-c1ccc([N+](=O)[O-])cc1	–	–	–	–	–	–	·
COc1ccc(NC(=O)c2cc(C3CCCCN3C(=O)C3CCCCC3)on2)c(C)c1 (configuration not stated)	·	·	–	·	·	·	·
CCc1nnc(N/N=C/c2cc(Br)c(O)cc2O)n1N	–	–	–	–	–	–	·
COc1ccc(CCNC(=O)c2ccc(Cl)cc2Cl)cc1	–	–	28	–	–	–	–
COc1ccccc1NS(=O)(=O)c1ccc(C)c(C(=O)NCCCN2CCCC2=O)c1	–	–	–	·	–	·	·
COCCNC(=S)N1CCC(NC(=O)Nc2ccc(C)cc2)CC1	–	–	–	–	–	–	·
CCOC(=O)c1sc2cc([N+](=O)[O-])cc(SCCO)c2c1N	–	–	23	–	–	–	–
Cc1ccc(OCCCC(=O)N(C)CC(=O)Nc2ccccc2Cl)cc1	–	–	–	·	–	·	–
CCOC(=O)C1(C)CCCN(C(=O)c2ccccc2OC(F)(F)F)C1 (configuration not stated)	·	·	–	·	·	·	·
Cc1ccc(S(=O)(=O)Nc2ccccc2F)cc1C(=O)NCCCN1CCCC1=O	–	–	–	–	–	–	–
CC1(C(=O)N2CCN(c3ccccc3)CC2)CC1(Cl)Cl (configuration not stated)	–	–	–	–	–	–	·
O=C(Nc1ccn(-c2ccccc2)n1)c1ccccc1Br	–	–	–	–	–	–	·
Cc1ccc2nc(NCCc3ccccc3)c3nncn3c2c1	–	–	111	–	–	–	–
Cc1ccc(CN(Cc2cc3cc(C)ccc3[nH]c2=O)C(=O)N2CCOCC2)cc1	–	–	17	–	–	–	–
Cc1cc(C)c(S(=O)(=O)Nc2ccccn2)c(C)c1	–	–	52	–	–	–	–
COc1ccc2[nH]c(=O)c(CN(C(=O)c3cccnc3)c3ccc(C)cc3)cc2c1	–	–	–	–	–	–	–
Cc1ccccc1Nc1nc(-c2sc(NC(=O)c3ccc([N+](=O)[O-])cc3)nc2C)cs1	·	·	·	–	–	–	·
C[C@@H]1CN([C@@H](C)CO)C(=O)CCCn2nncc2CO[C@@H]1CN(C)S(=O)(=O)c1cccc(C#N)c1	–	·	–	·	·	·	·
